What all share (parameters): species or system human, MV4-11 + K-562 + COLO205 + SK-N-BE2 + OVCAR-8
The subject of one assay is CDK7. To be noted: read-out: apparent Kd, n = 1.
The subject of a further assay is ERCC2. The note with it: read-out: apparent Kd, n = 1.
A further assay deals with FER. To be noted: read-out: apparent Kd, compound concentrations: 100 nM and 1000 nM (sheet 'Samples'), n = 1.
A further assay relates to PRKAG1. The note with it: read-out: apparent Kd, n = 1.
Another assay relates to PRKCD. To be noted: read-out: apparent Kd, n = 1.
The next assay deals with PRKCQ. The note with it: read-out: apparent Kd; compound concentrations: 100 nM and 1000 nM (sheet 'Samples'), CATDS: 0.111424858077941; n = 1.
The next assay has as its system PTK2B. The note with it: read-out: apparent Kd, compound concentrations: 100 nM and 1000 nM (sheet 'Samples'), n = 1.
A further assay relates to RPS6KA6. The note with it: read-out: apparent Kd, compound concentrations: 100 nM and 1000 nM (sheet 'Samples'), n = 1.
In another assay the test system is MYLK3. The note with it: read-out: apparent Kd, n = 1.
The test system of the next assay is CDKL5. The note with it: read-out: apparent Kd, n = 1.
The next assay relates to LATS1. The note with it: read-out: apparent Kd, n = 1.
The subject of the next assay is PRKD2. The note with it: read-out: apparent Kd, n = 1.
For another assay, the system named is PRKD3. The note with it: read-out: apparent Kd, n = 1.
The next assay relates to DYRK1A. The note with it: read-out: apparent Kd, n = 1.
In another assay the test system is PLK4. To be noted: read-out: apparent Kd, n = 1.
In a further assay the test system is MARK4. The note with it: read-out: apparent Kd, n = 1.
For a further assay, the system named is STK10. To be noted: read-out: apparent Kd, n = 1.
The test system of another assay is PRKAA1. To be noted: read-out: apparent Kd; compound concentrations:100 nM and 1000 nM (sheet 'Samples'); n = 1.
For a further assay, the system named is PTK2. The note with it: read-out: apparent Kd; compound concentrations: 100 nM and 1000 nM (sheet 'Samples'), CATDS: 4.2596941934388698E-2; n = 1.
The mark [1] stands for this setting: compound concentrations:100 nM and 1000 nM (sheet 'Samples').

Read-outs that look alike come from different tables or passages of the source.

Regarding `CNCC1CCn2c(c(C3=C(c4cn(C)c5ccccc45)C(=O)NC3=O)c3ccccc32)C1` (stereo not drawn) [RO0318676-000], the potency estimated from few doses in the assay on CDK7 (compound concentrations: 100 nM and 1000 nM (sheet 'Samples'), CATDS: 3.3814045459066702E-2) was 945 nM; with ERCC2 (compound concentrations: 100 nM and 1000 nM (sheet 'Samples'), CATDS: 3.3447385930038299E-2), 976 nM; in the assay on FER (CATDS: 3.4006049633961401E-2), 929 nM; in the assay with PRKAG1 (compound concentrations: 100 nM and 1000 nM (sheet 'Samples'), CATDS: 3.0243229141785101E-2), 1340 nM; in the assay on PRKCD (compound concentrations: 100 nM and 1000 nM (sheet 'Samples'), CATDS: 0.12623439225341199), 48.7 nM; in the assay on PRKCQ, 61.3 nM. Besides, the potency estimated from few doses is 849 nM in the assay on PTK2B (CATDS: 3.5074234548869702E-2) and 98.7 nM in the assay with RPS6KA6 (CATDS: 8.7281654841073406E-2).
`COc1cc[nH]c1/C=C1\C(=O)Nc2ccc(F)c(I)c21` [RO0281567-000]: the potency estimated from few doses with MYLK3 (compound concentrations: 100 nM and 1000 nM (sheet 'Samples'), CATDS: 0.10963488486357401) was 1520 nM.
Consider `Cn1cc(C2=C(c3c(S(C)=O)n(C)c4ccccc34)C(=O)NC2=O)c2ccccc21` (stereo not drawn) [RO0317379-000], for which the potency estimated from few doses in the assay with CDKL5 (compound concentrations: 100 nM and 1000 nM (sheet 'Samples'), CATDS: 0.106131192264054) was 1600 nM.
On to `NS(=O)(=O)c1ccc(NC=C2C(=O)Nc3ccc4ncsc4c32)cc1` [GW589933X], for which the potency estimated from few doses was 52.4 nM in the assay with CDKL5 (compound concentrations: 100 nM and 1000 nM (sheet 'Samples'), CATDS: 7.9596409580243901E-2); 1020 nM in the assay on LATS1 (compound concentrations: 100 nM and 1000 nM (sheet 'Samples'), CATDS: 1.9733333265128199E-2); 23.7 nM with MYLK3 (compound concentrations: 100 nM and 1000 nM (sheet 'Samples'), CATDS: 0.127483608454634); 1460 nM in the assay on PRKD2 (compound concentrations: 100 nM and 1000 nM (sheet 'Samples'), CATDS: 1.78038958195245E-2); 1760 nM with PRKD3 (compound concentrations: 100 nM and 1000 nM (sheet 'Samples'), CATDS: 1.69814633200863E-2).
In the case of `O=C1N=C(N[C@@H](CO)Cc2ccccc2)S/C1=C\c1ccc2ncccc2c1` [RO4509200-000], the potency estimated from few doses in the assay with CDKL5 (compound concentrations: 100 nM and 1000 nM (sheet 'Samples'), CATDS: 0.117206813575506) is 975 nM; with DYRK1A (compound concentrations: 100 nM and 1000 nM (sheet 'Samples'), CATDS: 0.168916103718072), 440 nM.
In the case of `CC(C)(CO)CNC(=O)c1ccc2c(c1)/C(=N/Nc1ccc(S(N)(=O)=O)cc1)C(=O)N2` [GW301784X], in the assay on CDKL5 (setting [1]), the potency estimated from few doses is 172 nM.
For the compound `O=C1N=C(NCc2ccccc2Br)S/C1=C\c1ccc2ncccc2c1` [RO4506918-000], in the assay on DYRK1A (compound concentrations: 100 nM and 1000 nM (sheet 'Samples'), CATDS: 8.9156542240232201E-2), the potency estimated from few doses is 912 nM.
Turning to `NS(=O)(=O)c1ccc(N/C=C2\C(=O)Nc3ccc4ncsc4c32)cc1` [GW297361X], the potency estimated from few doses is 448 nM in the assay with CDKL5 (compound concentrations: 100 nM and 1000 nM (sheet 'Samples'), CATDS: 5.4362762723509199E-2); 106 nM with MYLK3 (compound concentrations: 100 nM and 1000 nM (sheet 'Samples'), CATDS: 0.13217199419509801); 2200 nM with PRKD2 (compound concentrations: 100 nM and 1000 nM (sheet 'Samples'), CATDS: 2.8859084082920799E-2).
For the compound `COc1cc[nH]c1/C=C1\C(=O)Nc2ccc([N+](=O)[O-])c(N3CC[C@@H](O)C3)c21` [RO0504985-000], the potency estimated from few doses in the assay on CDKL5 (compound concentrations: 100 nM and 1000 nM (sheet 'Samples'), CATDS: 0.118567124910979) was 46.7 nM.
With `COc1cc2ncn(-c3cc(OCc4ccccc4S(C)(=O)=O)c(C#N)s3)c2cc1OC` [GSK319347A], the potency estimated from few doses in the assay on MYLK3 (compound concentrations: 100 nM and 1000 nM (sheet 'Samples'), CATDS: 9.2768404511317695E-2) is 1190 nM; with PLK4 (compound concentrations: 100 nM and 1000 nM (sheet 'Samples'), CATDS: 8.6919710650877405E-2) it was 1390 nM.
Take `COc1cccc(C2=C(c3c(C)n(C)c4ccccc34)C(=O)NC2=O)c1` [RO3300167-000]: the potency estimated from few doses in the assay on LATS1 (compound concentrations: 100 nM and 1000 nM (sheet 'Samples'), CATDS: 7.6284475672850502E-2) was 1700 nM; with MARK4 (compound concentrations: 100 nM and 1000 nM (sheet 'Samples'), CATDS: 8.0513919134026293E-2) it was 1480 nM; in the assay with PRKD2 (compound concentrations: 100 nM and 1000 nM (sheet 'Samples'), CATDS: 8.0855416148342393E-2), 1470 nM; in the assay on PRKD3 (compound concentrations: 100 nM and 1000 nM (sheet 'Samples'), CATDS: 7.4607672697658597E-2) it was 1800 nM.
Turning to `Nc1nccc(-c2ccc3c(N)n[nH]c3c2)n1` [GSK1034945A], the potency estimated from few doses in the assay with DYRK1A (setting [1]) is 117 nM; in the assay with MARK4 (setting [1]) it was 1790 nM; in the assay on MYLK3 (setting [1]), 65.5 nM; with PRKD2 (setting [1]), 2030 nM; in the assay with STK10 (setting [1]) it was 1120 nM.
`NS(=O)(=O)c1ccc(N/N=C2\C(=O)Nc3ccc(-c4cnco4)cc32)cc1` [GW276655_KCGS]: the potency estimated from few doses in the assay on MYLK3 (setting [1]) is 988 nM.
For `COc1cc[nH]c1/C=C1\C(=O)Nc2ccc(F)c(C#C[C@@H](O)[C@@H](N)[C@@H](C)O)c21` [RO0283120-000], the potency estimated from few doses in the assay with CDK7 (setting [1]) was 445 nM; in the assay with CDKL5 (setting [1]), 32.4 nM; with ERCC2 (setting [1]) it was 785 nM; in the assay on LATS1 (setting [1]) it was 125 nM; in the assay on MARK4 (setting [1]) it was 703 nM; in the assay with MYLK3 (setting [1]), 827 nM. In addition, the potency estimated from few doses was 1040 nM with PRKAA1, 821 nM in the assay with PRKAG1 (setting [1]), 278 nM with PRKD2 (setting [1]) and 236 nM with PRKD3 (setting [1]).
With `O=C(Nc1n[nH]c2nc(-c3ccccc3O)ccc12)C1CC1` [SB-711880], the potency estimated from few doses in the assay on CDKL5 (setting [1]) is 1450 nM; in the assay with LATS1 (setting [1]), 1030 nM; in the assay on MARK4 (setting [1]), 1680 nM; in the assay on MYLK3 (setting [1]), 219 nM; with PLK4 (setting [1]), 867 nM; in the assay on PRKD2 (setting [1]), 712 nM. Moreover, the potency estimated from few doses with PRKD3 (setting [1]) is 570 nM; in the assay on STK10 (setting [1]), 1200 nM.
In the case of `CC(C)N1CC(=O)N(C)c2cnc(Nc3cccc(S(=O)(=O)CCN4CCOCC4)c3)nc21` [BI00009348], the potency estimated from few doses in the assay with STK10 (compound concentrations: 100 nM and 1000 nM (sheet 'Samples'), CATDS: 5.40109770146803E-2) is 1450 nM.
With `Cl.Cl.NC[C@H](CC1CCCCC1)NC(=O)c1ccc(-c2ccnc3[nH]ccc23)s1.NC[C@H](CC1CCCCC1)NC(=O)c1ccc(-c2ccnc3[nH]ccc23)s1` [GSK1581428A], the results for the potency estimated from few doses with LATS1 (setting [1]) and in the assay with PRKCD (setting [1]) were 1120 nM and 719 nM, respectively.
For `Cn1cc(C2=C(c3ccc(OC[C@@H](O)CO)cc3)C(=O)NC2=O)c2ccccc21` [RO3208546-000], the potency estimated from few doses in the assay on CDK7 (compound concentrations: 100 nM and 1000 nM (sheet 'Samples'), CATDS: 4.6127698813653598E-2) was 768 nM; with ERCC2 (compound concentrations: 100 nM and 1000 nM (sheet 'Samples'), CATDS: 5.3996089618989399E-2), 559 nM; in the assay on FER (CATDS: 5.24891250459407E-2) it was 590 nM; with PRKAG1 (compound concentrations: 100 nM and 1000 nM (sheet 'Samples'), CATDS: 4.3402383935848998E-2) it was 879 nM; in the assay with PTK2B (CATDS: 4.1151087302781601E-2) it was 996 nM; in the assay on PTK2 it was 918 nM. Besides, in the assay on RPS6KA6 (CATDS: 5.0913712031047997E-2), the potency estimated from few doses was 626 nM.
